{"source": "paper PMC11062922", "about": "(Nature Chemical Biology, 2023)", "tested_on": "PRKD3", "settings": "read-out: apparent Kd, n = 1", "note": "Read-outs that look alike come from different tables or passages of the source."}
{"substance": "Lestaurtinib", "values": [{"measurement": "potency estimated from few doses", "setting": "compound concentrations:100 nM and 1000 nM (sheet 'Lestaurtinib' of Supplementary Table 1),run:Lestaurtinib_02438_R1,Plate:MR008", "result": 84.2, "unit": "nM"}, {"measurement": "potency estimated from few doses", "setting": "compound concentrations:100 nM and 1000 nM (sheet 'Lestaurtinib' of Supplementary Table 1),run:Lestaurtinib_02438_R2,Plate:MR008", "result": 51.6, "unit": "nM"}, {"measurement": "potency estimated from few doses", "setting": "compound concentrations:100 nM and 1000 nM (sheet 'Lestaurtinib' of Supplementary Table 1),run:Lestaurtinib_02438_R3,Plate:MR008", "result": 82.5, "unit": "nM"}, {"measurement": "potency estimated from few doses", "setting": "compound concentrations:100 nM and 1000 nM (sheet 'Lestaurtinib' of Supplementary Table 1),run:Lestaurtinib_02443_R1,Plate:MR009", "result": 91.7, "unit": "nM"}, {"measurement": "potency estimated from few doses", "setting": "compound concentrations:100 nM and 1000 nM (sheet 'Lestaurtinib' of Supplementary Table 1),run:Lestaurtinib_02473_R1,Plate:MR010", "result": 77.7, "unit": "nM"}, {"measurement": "potency estimated from few doses", "setting": "compound concentrations:100 nM and 1000 nM (sheet 'Lestaurtinib' of Supplementary Table 1),run:Lestaurtinib_02473_R3,Plate:MR010", "result": 79.7, "unit": "nM"}, {"measurement": "potency estimated from few doses", "setting": "compound concentrations:100 nM and 1000 nM (sheet 'Lestaurtinib' of Supplementary Table 1),run:Lestaurtinib_02482_R1,Plate:MR011", "result": 95.2, "unit": "nM"}, {"measurement": "potency estimated from few doses", "setting": "compound concentrations:100 nM and 1000 nM (sheet 'Lestaurtinib' of Supplementary Table 1),run:Lestaurtinib_02482_R3,Plate:MR011", "result": 132, "unit": "nM"}, {"measurement": "potency estimated from few doses", "setting": "compound concentrations:100 nM and 1000 nM (sheet 'Lestaurtinib' of Supplementary Table 1),run:Lestaurtinib_02487_R1,Plate:MR012", "result": 90.9, "unit": "nM"}, {"measurement": "potency estimated from few doses", "setting": "compound concentrations:100 nM and 1000 nM (sheet 'Lestaurtinib' of Supplementary Table 1),run:Lestaurtinib_02487_R2,Plate:MR012", "result": 84.9, "unit": "nM"}, {"measurement": "potency estimated from few doses", "setting": "compound concentrations:100 nM and 1000 nM (sheet 'Lestaurtinib' of Supplementary Table 1),run:Lestaurtinib_02487_R3,Plate:MR012", "result": 94.1, "unit": "nM"}, {"measurement": "potency estimated from few doses", "setting": "compound concentrations:100 nM and 1000 nM (sheet 'Lestaurtinib' of Supplementary Table 1),run:Lestaurtinib_02496_R2,Plate:MR013", "result": 79, "unit": "nM"}, {"measurement": "potency estimated from few doses", "setting": "compound concentrations:100 nM and 1000 nM (sheet 'Lestaurtinib' of Supplementary Table 1),run:Lestaurtinib_02496_R3,Plate:MR013", "result": 79.4, "unit": "nM"}, {"measurement": "potency estimated from few doses", "setting": "compound concentrations:100 nM and 1000 nM (sheet 'Lestaurtinib' of Supplementary Table 1),run:Lestaurtinib_02566_R2,Plate:MR014", "result": 57.7, "unit": "nM"}, {"measurement": "potency estimated from few doses", "setting": "compound concentrations:100 nM and 1000 nM (sheet 'Lestaurtinib' of Supplementary Table 1),run:Lestaurtinib_02566_R3,Plate:MR014", "result": 52.9, "unit": "nM"}, {"measurement": "potency estimated from few doses", "setting": "compound concentrations:100 nM and 1000 nM (sheet 'Lestaurtinib' of Supplementary Table 1),run:Lestaurtinib_02572_R1,Plate:MR015", "result": 45.9, "unit": "nM"}, {"measurement": "potency estimated from few doses", "setting": "compound concentrations:100 nM and 1000 nM (sheet 'Lestaurtinib' of Supplementary Table 1),run:Lestaurtinib_02577_R1,Plate:MR016", "result": 100, "unit": "nM"}, {"measurement": "potency estimated from few doses", "setting": "compound concentrations:100 nM and 1000 nM (sheet 'Lestaurtinib' of Supplementary Table 1),run:Lestaurtinib_02577_R2,Plate:MR016", "result": 87.6, "unit": "nM"}, {"measurement": "potency estimated from few doses", "setting": "compound concentrations:100 nM and 1000 nM (sheet 'Lestaurtinib' of Supplementary Table 1),run:Lestaurtinib_02577_R3,Plate:MR016", "result": 59.2, "unit": "nM"}, {"measurement": "potency estimated from few doses", "setting": "compound concentrations:100 nM and 1000 nM (sheet 'Lestaurtinib' of Supplementary Table 1),run:Lestaurtinib_02584_R1,Plate:MR017", "result": 95.1, "unit": "nM"}, {"measurement": "potency estimated from few doses", "setting": "compound concentrations:100 nM and 1000 nM (sheet 'Lestaurtinib' of Supplementary Table 1),run:Lestaurtinib_02584_R2,Plate:MR017", "result": 100, "unit": "nM"}, {"measurement": "potency estimated from few doses", "setting": "compound concentrations:100 nM and 1000 nM (sheet 'Lestaurtinib' of Supplementary Table 1),run:Lestaurtinib_02584_R3,Plate:MR017", "result": 113, "unit": "nM"}, {"measurement": "potency estimated from few doses", "setting": "compound concentrations:100 nM and 1000 nM (sheet 'Lestaurtinib' of Supplementary Table 1),run:Lestaurtinib_02601_R2,Plate:MR018", "result": 71.2, "unit": "nM"}, {"measurement": "potency estimated from few doses", "setting": "compound concentrations:100 nM and 1000 nM (sheet 'Lestaurtinib' of Supplementary Table 1),run:Lestaurtinib_02601_R3,Plate:MR018", "result": 77.1, "unit": "nM"}, {"measurement": "potency estimated from few doses", "setting": "compound concentrations:100 nM and 1000 nM (sheet 'Lestaurtinib' of Supplementary Table 1),run:Lestaurtinib_02606_R1,Plate:MR019", "result": 69.4, "unit": "nM"}, {"measurement": "potency estimated from few doses", "setting": "compound concentrations:100 nM and 1000 nM (sheet 'Lestaurtinib' of Supplementary Table 1),run:Lestaurtinib_02606_R2,Plate:MR019", "result": 130, "unit": "nM"}, {"measurement": "potency estimated from few doses", "setting": "compound concentrations:100 nM and 1000 nM (sheet 'Lestaurtinib' of Supplementary Table 1),run:Lestaurtinib_02606_R3,Plate:MR019", "result": 130, "unit": "nM"}, {"measurement": "potency estimated from few doses", "setting": "compound concentrations:100 nM and 1000 nM (sheet 'Lestaurtinib' of Supplementary Table 1),run:Lestaurtinib_02624_R1,Plate:MR020", "result": 67.4, "unit": "nM"}, {"measurement": "potency estimated from few doses", "setting": "compound concentrations:100 nM and 1000 nM (sheet 'Lestaurtinib' of Supplementary Table 1),run:Lestaurtinib_02624_R2,Plate:MR020", "result": 90.4, "unit": "nM"}, {"measurement": "potency estimated from few doses", "setting": "compound concentrations:100 nM and 1000 nM (sheet 'Lestaurtinib' of Supplementary Table 1),run:Lestaurtinib_02624_R3,Plate:MR020", "result": 79.8, "unit": "nM"}, {"measurement": "potency estimated from few doses", "setting": "compound concentrations:100 nM and 1000 nM (sheet 'Lestaurtinib' of Supplementary Table 1),run:Lestaurtinib_02724_R1,Plate:MR021", "result": 56.1, "unit": "nM"}, {"measurement": "potency estimated from few doses", "setting": "compound concentrations:100 nM and 1000 nM (sheet 'Lestaurtinib' of Supplementary Table 1),run:Lestaurtinib_02724_R2,Plate:MR021", "result": 71.1, "unit": "nM"}, {"measurement": "potency estimated from few doses", "setting": "compound concentrations:100 nM and 1000 nM (sheet 'Lestaurtinib' of Supplementary Table 1),run:Lestaurtinib_02724_R3,Plate:MR021", "result": 59.7, "unit": "nM"}, {"measurement": "potency estimated from few doses", "setting": "compound concentrations:100 nM and 1000 nM (sheet 'Lestaurtinib' of Supplementary Table 1),run:Lestaurtinib_02741_R1,Plate:MR023", "result": 88.2, "unit": "nM"}, {"measurement": "potency estimated from few doses", "setting": "compound concentrations:100 nM and 1000 nM (sheet 'Lestaurtinib' of Supplementary Table 1),run:Lestaurtinib_02741_R2,Plate:MR023", "result": 56.3, "unit": "nM"}, {"measurement": "potency estimated from few doses", "setting": "compound concentrations:100 nM and 1000 nM (sheet 'Lestaurtinib' of Supplementary Table 1),run:Lestaurtinib_02741_R3,Plate:MR023", "result": 88.4, "unit": "nM"}, {"measurement": "potency estimated from few doses", "setting": "compound concentrations:100 nM and 1000 nM (sheet 'Lestaurtinib' of Supplementary Table 1),run:Lestaurtinib_02748_R1,Plate:MR024", "result": 86, "unit": "nM"}, {"measurement": "potency estimated from few doses", "setting": "compound concentrations:100 nM and 1000 nM (sheet 'Lestaurtinib' of Supplementary Table 1),run:Lestaurtinib_02748_R3,Plate:MR024", "result": 98, "unit": "nM"}, {"measurement": "potency estimated from few doses", "setting": "compound concentrations:100 nM and 1000 nM (sheet 'Lestaurtinib' of Supplementary Table 1),run:Lestaurtinib_02752_R1,Plate:MR025", "result": 92.9, "unit": "nM"}, {"measurement": "potency estimated from few doses", "setting": "compound concentrations:100 nM and 1000 nM (sheet 'Lestaurtinib' of Supplementary Table 1),run:Lestaurtinib_02752_R3,Plate:MR025", "result": 99.3, "unit": "nM"}, {"measurement": "potency estimated from few doses", "setting": "compound concentrations:100 nM and 1000 nM (sheet 'Lestaurtinib' of Supplementary Table 1),run:Lestaurtinib_02765_R3,Plate:MR026", "result": 82.4, "unit": "nM"}, {"measurement": "potency estimated from few doses", "setting": "compound concentrations:100 nM and 1000 nM (sheet 'Lestaurtinib' of Supplementary Table 1),run:Lestaurtinib_02766_R1,Plate:MR027", "result": 99.2, "unit": "nM"}]}
